Experimental data from PubChem BioAssay AID602371 (National Center for Advancing Translational Sciences (NCATS), 2012).
Inconclusive results are not listed. Active and inactive are the calls of the source. Calls follow the shape of the dose curve; as a rule, active = well fitted inhibition curve with a large enough effect; inconclusive = small, poorly fitted or top-dose-only effect; inactive = flat fitted curve, though single readings scatter.

test: qHTS Assay for Inhibitors of Bacillus subtilis Sfp phosphopantetheinyl transferase (PPTase): SAR in B subtilis 168; conditions: Bacillus subtilis 168 growth inhibition
Text: The covalent attachment of a phosphopantetheinyl (4'-PP) arm to a variety of synthases and other proteins is a key posttranslational protein modification. The 4'-PP is installed on the proteins post-translationally from coenzyme A (CoA) on a conserved serine residue by action of phosphopantetheinyl transferase (PPTase) enzymes. Phosphopantetheinylation is essential for synthase activity, and removal of the PPTase gene precludes natural product synthesis in microorganisms, or in the case of fatty acid biosynthesis, renders the organism unviable. PPTase enzymes belong to a distinct structural superfamily. Within bacteria, these enzymes are grouped into two classes based upon primary structure, the AcpS-Type and Sfp-Type PPTases.
Sfp-type PPTases, corresponding to an activator of surfactin production in Bacillus subtilis, are responsible for modifying type I polyketide and nonribosomal peptide synthases of prokaryotes. Sfp-type PPTases are responsible for the activation of a variety of pathogen-associated virulence factors. Among these compounds are toxins such as mycolactone from Mycobacterium ulcerans, siderophores such as vibriobactin from Vibrio cholerae or mycobactin from Mycobacterium tuberculosis, as well as the mycolic acids which form the waxy cell wall of Mycobacteria. The biosyntheses of these natural products are considered attractive targets for drug design.
In search of small molecule Sfp-PPTase inhibitors, a fluorescence quenching assay was developed for detection of Bacillus subtilis Sfp-PPTase enzymatic activity in a miniaturized high-throughput format. The consensus ybbr acceptor peptide […] was N-terminally labeled with Black Hole Quencher-2 (BHQ-2) and used in combination with rhodamine-labeled coenzyme A as a co-substrate.
Phosphopantetheinyl transfer is a process essential to cellular viability and maintenance. Cell-permeable and stable compounds acting as PPTase inhibitors are anticipated to be antimicrobial agents in organisms with complimenting genotypes. […] This experiment evaluated a series of test compounds for antimicrobial activity with B. subtilis 168 (genotype: acpS+ and sfp-), a strain that contains a frameshift mutation in the sfp locus and thus requires a functional AcpS gene product for viability. [Mootz HD, 2001] This strain is expected to be sensitized to cell-permeable AcpS inhibitors, and insensitive to Sfp inhibitors.
NIH Chemical Genomics Center [NCGC]
NIH Molecular Libraries Probe Centers Network [MLPCN]
Assay Submitter (PI): Michale Burkart, University of California, San Diego
Bacillus subtilis 168 is maintained on lysogeny broth (LB) solidified by the addition of 1.5% w/v agar. Single colonies were used to LB medium (2 mL) and shaken overnight at 30 deg C. In the morning, this culture (100 uL) was used to seed a fresh LB medium (10 mL) and was shaken at 30 degC until the culture OD600 reached 0.5. This culture was diluted 1:100 in fresh LB medium to provide the inoculum below.
Bacterial susceptibility.
LB medium (2 uL) is dispensed into wells of a sterile white 1536-well plate. Test compounds (23 nL) prepared as serial dilutions in DMSO are added to the plate by pintool transfer. Innoculum (2 uL) is added, the plates are covered with a vented Kalypsys assay lid and incubated at 30 deg C. After 5 h, Bac-Titer Glo (4 uL; Promega Corp, Madison, WI) is added to the plates. They are incubated 10 minutes at room temperature and then the luminescence detected in a ViewLux multimodal plate reader.

Potency, active:
Cc1ccnc(NC(=S)N2CC3CN(c4ncc(C(F)(F)F)cc4Cl)CC3C2)c1 (centres undefined) 16.7 µM
Cc1cc(C)nc(NC(=S)N2CCN(c3ccc([N+](=O)[O-])cc3Cl)CC2)c1 14.8 µM
Cc1ccnc(NC(=S)N2CCN(c3cccc(N(C)C)c3)CC2)c1 46.9 µM
Cc1ccnc(NC(=S)N2CCCN(c3cccc(C(F)(F)F)c3)CC2)c1 11.8 µM
COc1ccnc(NC(=S)N2CCN(c3ccc(Cl)cc3Cl)CC2)c1 16.7 µM
Cc1cc(C)nc(NC(=S)N2CCN(c3ccc(Cl)c(Cl)c3)CC2)c1 37.3 µM
CSC(Cc1ccc(Cl)cc1)C(=O)Nc1ccc(Cl)cc1C(=O)O (centres undefined) 23.5 µM
COc1ccnc(NC(=S)N2CCN(c3cccc(Cl)c3Cl)CC2)c1 13.2 µM
S=C(Nc1cc(Cl)ccn1)N1CCN(c2cccc(Cl)c2Cl)CC1 16.7 µM
FC(F)(F)c1cc(N2CCN(C(=S)Nc3cc(Cl)ccn3)CC2)cc(C(F)(F)F)c1 6.63 µM
Cc1cc(C)nc(NC(=S)N2CC3CN(c4ccc(Cl)cc4C(F)(F)F)CC3C2)c1 (centres undefined) 11.8 µM
Cc1cc(C)nc(NC(=S)N2CCN(c3cc(Br)cc(C(F)(F)F)c3)CC2)c1 16.7 µM
Cc1ccnc(NC(=S)N2CCN(c3cccc(C(F)(F)F)c3)CC2)c1 14.8 µM
Cc1ccnc(NC(=S)N2CCN(c3cc(C(F)(F)F)cc(C(F)(F)F)c3)CC2)c1 14.8 µM
FC(F)(F)c1cccc(N2CCN(C(=S)Nc3cc(C(F)(F)F)ccn3)CC2)c1 16.7 µM
Cc1ccnc(NC(=S)N2CC3CN(c4cccc(C(F)(F)F)c4)CC3C2)c1 (centres undefined) 8.35 µM
Cc1cc(C)nc(NC(=S)N2CCN(c3ccc(Cl)cc3Cl)CC2)c1 33.2 µM
Cc1ccnc(NC(=S)Nc2cccc(C(F)(F)F)c2)c1 18.7 µM
COc1ccnc(NC(=S)N2CCN(c3ncc(C(F)(F)F)cc3Cl)CC2)c1 18.7 µM
